Active and inactive are the calls of the source. The calls were made as follows: active = hit-call score of the fitted dose curve at least 0.9, where 1 is the maximum; inactive = score below 0.9.

Read-out in this assay: CYP4A11 (gene 1579)
As to the kind of experiment: LTEA_HepaRG_CYP4A11: Life Technologies and Expression Analysis (LTEA) Assay for CYP4A11 using HepaRG (AID 2283486). The conditions noted are these: mRNA level, 48 h; actives raise or lower the signal. As to the method: LTEA_HepaRG is a cell based, multiplexed-readout assay that uses HepaRG, a human liver cell line, with measurements taken at 48 hours after chemical dosing on a 96-well plate.LTEA_HepaRG_CYP4A11 is one of 102 assay component(s) measured in the LTEA HepaRG cell culture assay. It is a marker of NR mediated metabolism.Data from the assay component LTEA_HepaRG_CYP4A11 was analyzed into 1 endpoint. This assay endpoint, LTEA_HepaRG_CYP4A11, was analyzed with bidirectional fitting relative to DMSO as the negative control and baseline of activity. Using a type of inducible reporter, measures of mRNA induction for gain or loss-of-signal activity can be used to understand regulation of transcription factor activity. To generalize the intended target to other relatable targets, this assay endpoint is annotated to the cyp intended target family, where the subfamily is xenobiotic metabolism.
A total of 1060 chemcials from the ToxCast library were tested in eight-point concentration-response experiments. Cell culture and cytotoxicity assays were conducted at Thermo Fisher Scientific's Custom Services facility (Madison, WI). A single lot of human HepaRG cells (Thermo Fisher Scientific, Frederick, MD) was used for the cell culture experiments. 96-well format collagen type I coated plates of human HepaRG cells were prepared using established methods. Briefly, cryopreserved HepaRG cells were thawed, plated at a density of approximately 100,000 cells/well in HepaRG Thaw, Plate, and General Purpose media (HPRG770, Thermo Fisher Scientific), and incubated for 48 hours. 0.5% DMSO was selected as vehicle control to balance the requisite need of DMSO in HepaRG cultures to maintain differentiation (for example, baseline metabolism, proportions of hepatocytes vs. cholangiocytes), while enabling further hepatic receptor pathway activation (for example, PXR and CAR) in response to chemical exposure. 48 hours after plating, the culture medium was replaced with HepaRG Serum-Free Incudtion Media. Cells were exposed to each test chemical in duplicate and maintained in CO2 incubators for another 48 hours. Chemical plates were thawed to room temperature and 200x concentrations of treatment groups were prepared. 8-point conentration-reponse curves were made with the highest exposure at 100 uM, followed by half-log dilutions, all in 0.5% DMSO. Each test plate contained variouse controls, induction positive controls (1mM phenobarbital), cytotoxicity positive controls ([…] aflatoxin B1), vehicle controls (0.5% DMSO), and total lysis controls (0.5% DMSO). Cell morphology images were taken using an Essen IncuCyte FLR automated microscope, with six 96-well plates imaged in about 24 minutes. Images were captured and exported and JPEG files. Spent culture media was transfered to black-well plates for the LDH assay, and remaining media was sorted at -80 C for later use. Cells were treated with RLT buffer and frozen until shipped for gene expression analysis. Total RNA was isolated from the cell suspension in 75 uL of Buffer RLT (Qiagen, Germantown, MD 20874) by Quintiles/Expression Analysis (Durham, NC) using a custom isolation procedure. Total RNA from each plate well was transferred to a preamplification plate. Fluidigm's 96.96 Dynamic ArrayTM (Fluidigm, Amsterdam, the Netherlands) technology was used for gene expression analyses by quantitative reverse transcription polymerase chain reaction (qRT-PCR, performed by Quintiles/Expression Analysis, Durham, NC)89. Standard TaqManTM Assays (Applied Biosystems/ThermoFisher Scientific, Foster City, CA) were used to assess the expression of 93 genes selected based on their selectivity and sensitivity to important hepatic receptors known to be modulated by environmental chemicals; importance in human hepatocyte functionality; and hepatotoxicity. […]
`OC(CCl)CCl`: the outcome was inactive.

As for `OC[C@H]1O[C@@H]2O[C@H]3[C@H](O)[C@@H](O)[C@@H](O[C@H]4[C@H](O)[C@@H](O)[C@@H](O[C@H]5[C@H](O)[C@@H](O)[C@@H](O[C@H]6[C@H](O)[C@@H](O)[C@@H](O[C@H]7[C@H](O)[C@@H](O)[C@@H](O[C@H]1[C@H](O)[C@H]2O)O[C@@H]7CO)O[C@@H]6CO)O[C@@H]5CO)O[C@@H]4CO)O[C@@H]3CO`, the result was inactive.

On to `NC(=O)NN=Cc1ccc([N+](=O)[O-])o1`, for which the compound was classed as inactive.

Consider `OCc1ccccc1`, for which the compound was classed as inactive.

Take `O=S(=O)(O)c1ccc(N=Nc2c(O)ccc3cc(S(=O)(=O)O)ccc23)cc1`: the compound was called inactive.

As for `Cc1ncc([C@@H](CCCCCCc2ccc3c(n2)NCCC3)CC(=O)O)cn1`, the AC50 is 15.7 µM (active).

As for `CC[C@H](C)C(=O)O[C@H]1C[C@H](O)C=C2C=C[C@H](C)[C@H](CC[C@@H](O)C[C@@H](O)CC(=O)O)[C@H]21`, the result was inactive.

On to `CCCCCCCCCCCCCCCCOS(=O)(=O)O`, for which the compound was classed as inactive.

On to `CCCCCCCC/C=C\CCCCCCCC(=O)OC[C@@H](O)[C@H]1OC[C@H](O)[C@H]1O`, for which the call was inactive.

On to `NC(=O)N(O)[C@@H]1COc2cc(OCc3ccccc3)ccc21`, for which the outcome was inactive.

As for `c1ccc2ncccc2c1`, the result was inactive.

In the case of `CCCCCCCCN(C)C`, the outcome was inactive.

Consider `CC1(C)C(=O)N(Cl)C(=O)N1Cl`, for which the call was inactive.

As to `CCCCCOC(C)=O`, the compound was called inactive.

For the compound `CCCCC(CC)C(=O)OCCOCCOCCOC(=O)C(CC)CCCC` (stereo not given), the AC50 is 50 µM (active).

As for `CC(C)CCCCCCOC(=O)C1CCCCC1C(=O)OCCCCCCC(C)C` (stereo not given), the call was inactive.

`CC(C)C(=O)Nc1ccc([N+](=O)[O-])c(C(F)(F)F)c1`: the AC50 was 50.4 µM (active).

For `C[C@]12C=CC(=O)C=C1CC[C@H]1[C@@H]3C[C@@H](O)[C@](O)(C(=O)CO)[C@@]3(C)C[C@H](O)[C@@]12F`, the call was inactive.

For the compound `COCc1nnc(-c2ccc[n+]([O-])c2)n1-c1c(Cl)c(Cl)cc2[nH]c(=O)c(=O)[nH]c12`, the outcome was inactive.

Turning to `CCc1cccc(CC)c1N`, the call was inactive.

With `CCCC(CCC)C(=O)O`, the call was inactive.

With `CCOc1ccc2[nH]cc(C(=O)NCc3ccccc3)c(=O)c2n1`, the AC50 was 76.5 µM (active).

On to `C=CCc1cc(S(=O)(=O)c2ccc(O)c(CC=C)c2)ccc1O`, for which the concentration at half-maximal activity (AC50) is 94.4 µM (active).

On to `OCCNCCO`, for which the compound was called inactive.

In the case of `OCC(CO)(CO)CO`, the result was inactive.

As for `COc1cc2c(c(OC)c1OC)-c1ccc(OC)c(=O)cc1[C@@H](NC(C)=O)CC2`, the half-maximal activity concentration (AC50) is 0.0804 µM (active).

On to `CCN(CC)C(=S)SSC(=S)N(CC)CC`, for which the compound was called inactive.

Regarding `O=C(O)c1ccc2c(c1)nc(C(=O)NC1CCN(C3CC3)CC1)n2Cc1cc(-c2ccc(Cl)s2)on1`, the compound was called inactive.

With `NC(=O)N1c2ccccc2C=Cc2ccccc21`, the compound was called inactive.

With `Cn1c(=O)c2[nH]cnc2n(C)c1=O`, the result was inactive.

Take `CNC(C)=O`: the outcome was inactive.

As to `CCCCCCOC(=O)CC(CC(=O)OCCCCCC)(OC(=O)CCC)C(=O)OCCCCCC`, the outcome was inactive.

On to `CCCCN1C(=O)[C@@H]([C@H](O)C2CCCCC2)NC(=O)C12CCN(Cc1ccc(Oc3ccc(C(=O)O)cc3)cc1)CC2`, for which the AC50 was 2.41 µM (active).

On to `CC(=O)c1ccccc1`, for which the result was inactive.

For the compound `CCCCCCCCCCCCCCO`, the call was inactive.

Regarding `Cn1cc[nH]c1=S`, the outcome was inactive.

Consider `c1ccc2cc3ccccc3cc2c1`, for which the call was inactive.

In the case of `CCCCOC(=O)c1ccccc1`, the outcome was inactive.

Take `OC[C@H]1O[C@@](CO)(O[C@H]2O[C@H](CO)[C@@H](O)[C@H](O)[C@H]2O)[C@@H](O)[C@@H]1O`: the compound was called inactive.

Regarding `O=C(O)c1cccc(C[C@@H]2COc3ccc(OCc4nc5cc(F)ccc5s4)cc3[C@@H]2O)c1`, the AC50 was 85.9 µM (active).

The AC50 is the concentration at which the activity in the assay is half-maximal.

These data come from PubChem BioAssay (EPA / NIEHS).
